Test results as given in the supplement of paper PMC5662767.
Structures can show the parent of a compound that is named as a salt.

Tested on: Drosophila S2 cl14 SmoIP sensor cells
Test: normalized SmoIP GFP fluorescence (untreated unstimulated = 0%, untreated Hh-stimulated = 100%); higher = more Smo activation sensor fluorescence
Conditions: compound concentration: 2 uM, 24 h
[1] = stimulation: Hh conditioned medium (+Hh)
[2] = stimulation: mock conditioned medium (-Hh)
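Further: flow cytometry read-out as median GFP intensity of gated cells, compounds added 30 min before Hh-conditioned or mock medium, mock-treated cells serving as unstimulated baseline.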

C[C@@]1(C(=O)Nc2ccc(F)nc2)CCCN1c1nc(Nc2cc(C3CC3)n[nH]2)c2cccn2n1
normalized SmoIP GFP fluorescence [1]: 230% | normalized SmoIP GFP fluorescence [2]: 60.9%

Cn1cc(-c2cnn3c(N)c(Br)c([C@@H]4CCCNC4)nc23)cn1
normalized SmoIP GFP fluorescence [1]: 185% | normalized SmoIP GFP fluorescence [2]: 5.65%

COc1ccc(C[C@H](NC(=O)[C@H](C)NC(=O)CN2CCOCC2)C(=O)N[C@@H](Cc2ccccc2)C(=O)[C@@]2(C)CO2)cc1
normalized SmoIP GFP fluorescence [1]: 86.4% | normalized SmoIP GFP fluorescence [2]: 15.1%

COC[C@H](NC(=O)c1cnc(C)s1)C(=O)N[C@@H](COC)C(=O)N[C@@H](Cc1ccccc1)C(=O)[C@@]1(C)CO1 [oprozomib-onx-0912]
normalized SmoIP GFP fluorescence [1]: 81.9% | normalized SmoIP GFP fluorescence [2]: 26.7%

CCS(=O)(=O)Nc1ccc2c(c1)/C(=C(/Nc1ccc(CN3CCCCC3)cc1)c1ccccc1)C(=O)N2 [Hesperadin]
normalized SmoIP GFP fluorescence [1]: 94.8% | normalized SmoIP GFP fluorescence [2]: 12.7%

CC(C)(C#N)c1ccc(N2C(=O)OCc3cnc4ccc(-c5cnc6ccccc6c5)cc4c32)cc1
normalized SmoIP GFP fluorescence [1]: 148% | normalized SmoIP GFP fluorescence [2]: 28.4%

Cn1cc(-c2ccc3nnc(Sc4ccc5ncccc5c4)n3n2)cn1
normalized SmoIP GFP fluorescence [1]: 96.1% | normalized SmoIP GFP fluorescence [2]: -1.88%

Cn1c(=O)cc(N2CCC[C@@H](N)C2)n(Cc2cc(F)ccc2C#N)c1=O [trelagliptin]
normalized SmoIP GFP fluorescence [1]: 104% | normalized SmoIP GFP fluorescence [2]: 3.18%

C[C@H](Nc1ncnc2nc[nH]c12)c1cc2cccc(Cl)c2c(=O)n1-c1ccccc1
normalized SmoIP GFP fluorescence [1]: 98% | normalized SmoIP GFP fluorescence [2]: -4.24%

CO[C@H]1C[C@@H]2CC[C@@H](C)[C@@](O)(O2)C(=O)C(=O)N2CCCC[C@H]2C(=O)O[C@H]([C@H](C)C[C@@H]2CC[C@@H](OC(=O)C(C)(CO)CO)[C@H](OC)C2)CC(=O)[C@H](C)/C=C(\C)[C@@H](O)[C@@H](OC)C(=O)[C@H](C)C[C@H](C)/C=C/C=C/C=C/1C [Temsirolimus]
normalized SmoIP GFP fluorescence [1]: 56.5% | normalized SmoIP GFP fluorescence [2]: -1.56%

Cc1c(C(=O)Nc2ccc(N3C[C@@H](C)O[C@@H](C)C3)nc2)cccc1-c1ccc(OC(F)(F)F)cc1
normalized SmoIP GFP fluorescence [1]: 114% | normalized SmoIP GFP fluorescence [2]: -12.2%

CC1(COc2ccc3c(c2)ncn3-c2ccc3cccc(N4CCC(N)CC4)c3n2)COC1
normalized SmoIP GFP fluorescence [1]: 260% | normalized SmoIP GFP fluorescence [2]: 77.9%

CN(C)[C@@H](CCOc1cccc2ccccc12)c1ccccc1 [Dapoxetine-hydrochloride(Priligy)]
normalized SmoIP GFP fluorescence [1]: 115% | normalized SmoIP GFP fluorescence [2]: -13.2%

CC(C)(C)NS(=O)(=O)c1cncc(-c2cc(F)c3nc(N)nn3c2)c1
normalized SmoIP GFP fluorescence [1]: 104% | normalized SmoIP GFP fluorescence [2]: -4.47%

C=CC(=O)Nc1cccc(Oc2nc(Nc3ccc(N4CCN(C)CC4)cc3OC)ncc2Cl)c1
normalized SmoIP GFP fluorescence [1]: 96.5% | normalized SmoIP GFP fluorescence [2]: 19.1%

O=C(Nc1cccc(C(F)(F)F)c1)Nc1cc(S(=O)(=O)NC2CC2)ccc1-c1ccsc1
normalized SmoIP GFP fluorescence [1]: 111% | normalized SmoIP GFP fluorescence [2]: -3.05%

Cc1ccccc1C(OCCN(C)C)c1ccccc1 (centres undefined) [orphenadrine-citrate-norflex]
normalized SmoIP GFP fluorescence [1]: 142% | normalized SmoIP GFP fluorescence [2]: -11.7%

CC(C)(C)c1cnc(CSc2cnc(NC(=O)C3CCNCC3)s2)o1
normalized SmoIP GFP fluorescence [1]: 131% | normalized SmoIP GFP fluorescence [2]: 66%

COC(=O)N[C@H](C(=O)N1CCC[C@H]1c1ncc(-c2ccc(-c3ccc(-c4cnc([C@@H]5CCCN5C(=O)[C@@H](NC(=O)OC)C(C)C)[nH]4)cc3)cc2)[nH]1)C(C)C
normalized SmoIP GFP fluorescence [1]: 112% | normalized SmoIP GFP fluorescence [2]: 7.39%

COc1ccc(-c2oc3c(CC=C(C)C)c(O[C@@H]4O[C@H](CO)[C@@H](O)[C@H](O)[C@H]4O)cc(O)c3c(=O)c2O[C@@H]2O[C@@H](C)[C@H](O)[C@@H](O)[C@H]2O)cc1 [Icariin]
normalized SmoIP GFP fluorescence [1]: 92.7% | normalized SmoIP GFP fluorescence [2]: -3.27%

C[C@H]1c2cccc(O)c2C(=O)C2=C(O)[C@]3(O)C(=O)C(C(N)=O)=C(O)[C@@H](N(C)C)[C@@H]3[C@@H](O)[C@@H]21 [doxycycline-hcl]
normalized SmoIP GFP fluorescence [1]: 101% | normalized SmoIP GFP fluorescence [2]: -1.63%

COc1cccc2cc(-c3nc([C@H]4CC[C@H](C(=O)O)CC4)n4ncnc(N)c34)[nH]c12
normalized SmoIP GFP fluorescence [1]: 54.2% | normalized SmoIP GFP fluorescence [2]: -5.17%

CCc1c(O)cc(O)c(C(=O)c2ccc(OCCN3CCOCC3)c(OC)c2)c1CC(=O)N(CCOC)CCOC
normalized SmoIP GFP fluorescence [1]: 121% | normalized SmoIP GFP fluorescence [2]: -12.4%

NC(=O)c1cnc(N[C@@H]2CCCC[C@@H]2N)nc1Nc1cccc(-n2nccn2)c1
normalized SmoIP GFP fluorescence [1]: 166% | normalized SmoIP GFP fluorescence [2]: 24.4%

C[C@H](Cn1cnc2c(N)ncnc21)OCP(=O)(O)O [Tenofovir]
normalized SmoIP GFP fluorescence [1]: 104% | normalized SmoIP GFP fluorescence [2]: -4.47%

CCS(=O)(=O)N1CC(CC#N)(n2cc(-c3ncnc4[nH]ccc34)cn2)C1
normalized SmoIP GFP fluorescence [1]: 110% | normalized SmoIP GFP fluorescence [2]: -0.775%

Cn1c(=O)c(F)c(Nc2ccc(I)cc2F)c2c(=O)n(C[C@@H](O)CO)cnc21
normalized SmoIP GFP fluorescence [1]: 262% | normalized SmoIP GFP fluorescence [2]: 47.8%

C/C=C1\[C@H]2C=C(C)C[C@]1(N)c1ccc(=O)[nH]c1C2 [(-)-Huperzine-A]
normalized SmoIP GFP fluorescence [1]: 139% | normalized SmoIP GFP fluorescence [2]: -7.42%

O=C(Nc1ccc(-c2ccnc(Nc3ccc(N4CCOCC4)cc3)n2)cc1)C1CCCN1 (centres undefined)
normalized SmoIP GFP fluorescence [1]: 121% | normalized SmoIP GFP fluorescence [2]: 2.12%

O=C1NC(=O)C(c2ccccc2[N+](=O)[O-])=C1Nc1ccc(O)c(Cl)c1
normalized SmoIP GFP fluorescence [1]: 153% | normalized SmoIP GFP fluorescence [2]: -16.1%

CCCCOc1c(C(=O)c2c(F)cc(C)cc2F)c[nH]c2nncc1-2
normalized SmoIP GFP fluorescence [1]: 138% | normalized SmoIP GFP fluorescence [2]: -11.7%

Cc1ccc(NC(=O)c2ccc(CN3CCN(C)CC3)cc2)cc1Nc1nc(-c2cccnc2)cs1 [Masitinib-(AB1010)]
normalized SmoIP GFP fluorescence [1]: 113% | normalized SmoIP GFP fluorescence [2]: 20.6%

NC1(Cc2ccc(Cl)cc2)CCN(c2ncnc3[nH]ccc23)CC1
normalized SmoIP GFP fluorescence [1]: 115% | normalized SmoIP GFP fluorescence [2]: 8.36%

CO[C@H]1/C=C\C=C(/C)C(=O)NC2=CC(=O)C(NCCN(C)C)=C(C[C@@H](C)C[C@H](OC)[C@H](O)[C@@H](C)/C=C(\C)[C@@H]1OC(N)=O)C2=O [17-DMAG,Hydrochloride-Salt]
normalized SmoIP GFP fluorescence [1]: 219% | normalized SmoIP GFP fluorescence [2]: 44.8%

Cc1nc(Nc2ncc(C(=O)Nc3c(C)cccc3Cl)s2)cc(N2CCN(CCO)CC2)n1 [Dasatinib]
normalized SmoIP GFP fluorescence [1]: 126% | normalized SmoIP GFP fluorescence [2]: -3.93%

O=C(Nc1c(Cl)cncc1Cl)c1ccc(OC(F)F)c(OCC2CC2)c1 [Roflumilast(Daxas)]
normalized SmoIP GFP fluorescence [1]: 134% | normalized SmoIP GFP fluorescence [2]: -8.23%

Oc1c2ccccc2c2c3c(cccc13)N=N2
normalized SmoIP GFP fluorescence [1]: 121% | normalized SmoIP GFP fluorescence [2]: 66%

C[S+]([O-])c1ccc(-c2nc(-c3ccc(F)cc3)c(-c3ccncc3)[nH]2)cc1 (centres undefined)
normalized SmoIP GFP fluorescence [1]: 119% | normalized SmoIP GFP fluorescence [2]: -5.98%

CCCc1cc(C)[nH]c(=O)c1CNC(=O)c1cc(-c2ccc(N3CCN(C(C)C)CC3)nc2)cc2c1cnn2C(C)C
normalized SmoIP GFP fluorescence [1]: 116% | normalized SmoIP GFP fluorescence [2]: 5.7%

O=C(Nc1ccc(S(=O)(=O)Nc2ccccc2Cl)c(Cl)c1)c1ccccn1
normalized SmoIP GFP fluorescence [1]: 131% | normalized SmoIP GFP fluorescence [2]: 3.4%

O=C(/C=C/c1cccc(S(=O)(=O)Nc2ccccc2)c1)NO [Belinostat]
normalized SmoIP GFP fluorescence [1]: 189% | normalized SmoIP GFP fluorescence [2]: 54.6%

CN1CCC(=C2c3ccccc3CCc3cccnc32)CC1 [azatadine-dimaleate]
normalized SmoIP GFP fluorescence [1]: 114% | normalized SmoIP GFP fluorescence [2]: 4.79%

NCCCCCNCC12CC3CC(CC(C3)C1)C2 [iem-1754-dihydrobromide]
normalized SmoIP GFP fluorescence [1]: 102% | normalized SmoIP GFP fluorescence [2]: -2.31%

O=C(NS(=O)(=O)c1ccc(Br)s1)c1ccc(Cl)cc1Cl [tasisulam]
normalized SmoIP GFP fluorescence [1]: 104% | normalized SmoIP GFP fluorescence [2]: -4.01%

C[C@H]1COC2=C1C(=O)C(=O)c1c2ccc2c1CCCC2(C)C [Cryptotanshinone]
normalized SmoIP GFP fluorescence [1]: 115% | normalized SmoIP GFP fluorescence [2]: -9.22%

Cn1cc(C2=C(c3ccc(Cl)cc3Cl)C(=O)NC2=O)c2ccccc21
normalized SmoIP GFP fluorescence [1]: 115% | normalized SmoIP GFP fluorescence [2]: 16.5%

Cc1cc(Nc2cc(CN3CCOCC3)c3nc(C)c(Cc4ccc(Cl)cc4F)n3n2)n[nH]1
normalized SmoIP GFP fluorescence [1]: 109% | normalized SmoIP GFP fluorescence [2]: -5.53%
